According to PubChem BioAssay (Tox21):
Inconclusive results are not listed. Calls of active or inactive are those of the source. Unless noted, the call rests on the fitted dose curve; in most records, active means well fitted curve in the direction sought with a large enough effect in the repeat runs; inconclusive means weak or mixed curves; inactive means no such curve, though single readings can be large; an effect the other way counts as inactive or inconclusive.

How the values were obtained:
[1] = qHTS assay to identify small molecule agonists of the peroxisome proliferator-activated receptor delta (PPARd) signaling pathway - cell viability counter screen (AID 743211); further: nearly all actives have a fitted effect of over 55% in size
How it was run: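 PPARd-bla HEK293H cells (UAS-beta-lactamase reporter) were treated with compounds for 17 h at 37 C. Viability was then read in the same wells by CellTiter-Glo luminescence after 30 min at room temperature.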

[2] = target: Peroxisome proliferator-activated receptor delta (Homo sapiens) (UniProt Q03181); experiment: qHTS assay to identify small molecule agonists of the peroxisome proliferator-activated receptor delta (PPARd) signaling pathway (AID 743212; calls by dose curve)
How it was run: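 HEK293H UAS-bla reporter cells, human PPARd system; compounds delivered in DMSO after 5 h plating, then at 37 C. Beta-lactamase FRET read, 2 h RT substrate step.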

[3] = qHTS assay to identify small molecule antagonists of the peroxisome proliferator-activated receptor delta (PPARd) signaling pathway - cell viability counter screen (AID 743213); further: nearly all actives have a fitted effect of over 50% in size
How it was run: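 Same-well viability: cells pre-incubated 5 h, dosed with compound plus 300 nM L165041, kept 17 h at 37 C, FRET substrate 2 h RT, then CellTiter-Glo 30 min RT and luminescence.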

[4] = target: Peroxisome proliferator-activated receptor delta (Homo sapiens) (UniProt Q03181); experiment: qHTS assay to identify small molecule antagonists of the peroxisome proliferator-activated receptor delta (PPARd) signaling pathway (AID 743215; active means well fitted inhibition curve with a large enough effect in the signal ratio in the repeat runs, not every such curve was filed as active; the % refers to the signal ratio;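 further: cells stimulated with agonist L165041 at 300 nM final during compound exposure; series mostly up to about 62 µM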)
How it was run: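 Antagonist-mode beta-lactamase reporter screen: HEK293H cells with UAS-bla under PPARd control, stimulated by 300 nM L165041 (final) alongside test compound for 17 h at 37 C, then FRET fluorescence after 2 h substrate incubation.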

[5] = qHTS assay to identify small molecule agonists of the farnesoid-X-receptor (FXR) signaling pathway - cell viability counter screen (AID 743218); further: nearly all actives have a fitted effect of over 45% in size
How it was run: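 In GeneBLAzer FXR-UAS-bla HEK 293T cells, compounds act for 16 h at 37 C. Cell viability is then scored in the reporter wells by CellTiter-Glo, 30 min at RT, luminescence.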

[6] = qHTS assay to identify small molecule antagonists of the farnesoid-X-receptor (FXR) signaling pathway - cell viability counter screen (AID 743221; active means well fitted cell-killing curve with a large enough effect in the repeat runs, not every such curve was filed as active; further: nearly all actives have a fitted effect of over 50% in size)
How it was run: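 FXR-UAS-bla HEK 293T cells were treated with test compounds plus chenodeoxycholic acid (50 uM final) for 16 h at 37 C. Cell viability in the same wells was then read as CellTiter-Glo luminescence after 30 min at room temperature.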

[7] = target: Vitamin D3 receptor (Homo sapiens) (UniProt P11473); experiment: qHTS assay to identify small molecule agonists of the vitamin D receptor (VDR) signaling pathway (AID 743222; calls by dose curve)
How it was run: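 Agonist activity measured in VDR-bla reporter cells. Exposure 16 h, 37C, 5% CO2; detection by B/G FRET substrate, 2 h RT.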

[8] = target: Vitamin D3 receptor (Homo sapiens) (UniProt P11473); experiment: qHTS assay to identify small molecule antagonists of the vitamin D receptor (VDR) signaling pathway (AID 743223; active means well fitted inhibition curve with a large enough effect in the signal ratio in the repeat runs, not every such curve was filed as active; the % refers to the signal ratio)
How it was run: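 VDR-bla cells were plated, incubated 4 h at 37C, then given compound and 1alpha,25-dihydroxyvitamin D3 (3 nM final). After 16 h at 37C, LiveBLAzer B/G FRET substrate was added for 2 h at room temperature and fluorescence read.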

[9] = qHTS assay to identify small molecule agonists of the vitamin D receptor (VDR) signaling pathway - cell viability counter screen (AID 743224); further: series mostly up to about 63 µM; nearly all actives have a fitted effect of over 50% in size
How it was run: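 VDR-bla cell line, quantitative HTS format; 16 h compound incubation (37C, 5% CO2); ATP-based CellTiter-Glo luminescence measured in the reporter assay wells.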

[10] = qHTS assay to identify small molecule antagonists of the vitamin D receptor (VDR) signaling pathway - cell viability counter screen (AID 743225); further: nearly all actives have a fitted effect of over 50% in size
How it was run: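 VDR-bla HEK 293T cells, 4 h pre-incubation at 37C, then compound plus 1-alpha,25-dihydroxyvitamin D3 (3 nM final) for 16 h. After the beta-lactamase FRET read, CellTiter-Glo was added to the same wells; luminescence after 30 min at room temperature.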

[11] = qHTS assay to identify small molecule agonists of the NFkB signaling pathway (AID 1159509; active means well fitted curve in the direction sought with a large enough effect in the signal ratio in the repeat runs, not every such curve was filed as active; the % refers to the signal ratio; further: series mostly up to about 61 µM)
How it was run: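 After overnight attachment, reporter cells received test compounds, DMSO or positive controls and were incubated 5 hr at 37 C. FRET substrate was then added for 1.5 hr at room temperature before dual-emission fluorescence reading.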

[12] = qHTS assay to identify small molecule agonists of the NFkB signaling pathway - cell viability counter screen (AID 1159515; calls by dose curve; further: series mostly up to about 61 µM; nearly all actives have a fitted effect of over 55% in size)
How it was run: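 Viability in NFkB-bla ME-180 cells was measured by CellTiter-Glo luminescence, 30 min room temperature, in wells already treated 5 hr with compounds and read for reporter FRET.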

[13] = qHTS assay to identify small molecule agonists of the endoplasmic reticulum stress response signaling pathway (AID 1159516; active means well fitted activation curve with a large enough effect in the signal ratio in the repeat runs, not every such curve was filed as active; the % refers to the signal ratio)
How it was run: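 ER stress element reporter (bla) in HeLa. 1,500 cells/well, overnight attachment; 5 hr compound; 2 hr RT substrate; dual-emission fluorescence.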

[14] = qHTS assay to identify small molecule antagonists of the retinoid-related orphan receptor gamma (ROR-gamma) signaling pathway - cell viability counter screen (AID 1159520); further: nearly all actives have a fitted effect of over 50% in size
How it was run: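 Cytotoxicity was read from cellular ATP (CellTiter-Glo luminescence) after 16 hr at 37 C with 1 uM doxycycline induction. The inducer was added 2 hr after compound transfer to Tet-on ROR gamma CHO cells.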

[15] = target: Nuclear receptor ROR-gamma (Homo sapiens) (UniProt P51449); experiment: qHTS assay to identify small molecule antagonists of the retinoid-related orphan receptor gamma (ROR-gamma) signaling pathway (AID 1159521)
How it was run: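 Tet-on RORγ CHO cells carrying a ROR response element–luciferase reporter were pretreated with compounds for 2 h, then induced with 1 uM (final) doxycycline hyclate for 16 h at 37 C. Antagonism was read as decreased ONE-Glo luminescence.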

[16] = qHTS assay to identify small molecule agonists of the AP-1 signaling pathway - cell viability counter screen (AID 1159525; calls by dose curve; further: nearly all actives have a fitted effect of over 55% in size)
How it was run: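 Luminescent ATP readout (Cell Titer Glo, 30 min RT), normalised to DMSO and tetra n-octyl ammonium bromide controls. Cells were ME-180 AP-1-bla in 0.5% dialyzed FBS Opti-MEM, with a 5 h, 37 °C compound exposure.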

[17] = qHTS assay to identify small molecule agonists of the AP-1 signaling pathway (AID 1159526; calls by dose curve)
[18] = target: Bile acid receptor (Homo sapiens) (UniProt Q96RI1); experiment: qHTS assay to identify small molecule antagonists of the farnesoid-X-receptor (FXR) signaling pathway (AID 743217; active means well fitted inhibition curve with a large enough effect in the signal ratio in the repeat runs, not every such curve was filed as active; the % refers to the signal ratio)
How it was run: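 Beta-lactamase reporter under UAS control in HEK 293T cells; compound exposure 16 h at 37 °C in the presence of chenodeoxycholic acid (50 uM final); signal from B/G FRET substrate after 2 h at room temperature.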

[19] = target: Bile acid receptor (Homo sapiens) (UniProt Q96RI1); experiment: qHTS assay to identify small molecule agonists of the farnesoid-X-receptor (FXR) signaling pathway (AID 743220; active means well fitted activation curve with a large enough effect in the signal ratio in the repeat runs, not every such curve was filed as active; the % refers to the signal ratio; further: potency means the concentration at half of the fitted maximal effect)
How it was run: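 Beta-lactamase reporter under UAS control in GeneBLAzer FXR HEK 293T cells (5000/well) measured with LiveBLAzer FRET substrate after 2 h at room temperature. Compound exposure lasted 16 h at 37C.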

Measured: Potency

Bile acid receptor (Homo sapiens), sequence (Q96RI1 whole entry, looked up): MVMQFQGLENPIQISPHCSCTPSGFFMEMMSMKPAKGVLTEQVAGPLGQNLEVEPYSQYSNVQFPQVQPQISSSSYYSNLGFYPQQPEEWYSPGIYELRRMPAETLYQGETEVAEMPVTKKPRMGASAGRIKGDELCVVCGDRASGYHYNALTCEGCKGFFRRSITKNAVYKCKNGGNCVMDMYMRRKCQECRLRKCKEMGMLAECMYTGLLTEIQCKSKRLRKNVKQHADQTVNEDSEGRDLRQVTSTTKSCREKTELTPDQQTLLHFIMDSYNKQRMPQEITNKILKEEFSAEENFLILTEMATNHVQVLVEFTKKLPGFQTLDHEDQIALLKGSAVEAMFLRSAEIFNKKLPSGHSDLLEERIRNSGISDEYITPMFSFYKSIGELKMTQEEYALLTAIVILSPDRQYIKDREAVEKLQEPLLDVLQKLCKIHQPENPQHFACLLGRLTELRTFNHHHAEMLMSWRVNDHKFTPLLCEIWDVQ
Peroxisome proliferator-activated receptor delta (Homo sapiens), sequence (Q03181 whole entry, looked up): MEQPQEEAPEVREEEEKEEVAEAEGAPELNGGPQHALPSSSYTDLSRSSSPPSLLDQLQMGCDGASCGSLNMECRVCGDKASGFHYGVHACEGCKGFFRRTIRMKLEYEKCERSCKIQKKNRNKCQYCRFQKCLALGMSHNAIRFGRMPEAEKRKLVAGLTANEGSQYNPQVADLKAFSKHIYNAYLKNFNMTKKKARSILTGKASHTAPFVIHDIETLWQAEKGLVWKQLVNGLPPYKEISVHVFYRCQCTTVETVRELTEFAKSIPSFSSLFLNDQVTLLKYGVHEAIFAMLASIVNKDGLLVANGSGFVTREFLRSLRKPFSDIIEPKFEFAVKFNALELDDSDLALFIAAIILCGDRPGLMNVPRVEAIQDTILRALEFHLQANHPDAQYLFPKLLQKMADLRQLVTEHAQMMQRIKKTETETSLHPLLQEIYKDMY
Vitamin D3 receptor (Homo sapiens), sequence (P11473 whole entry, looked up): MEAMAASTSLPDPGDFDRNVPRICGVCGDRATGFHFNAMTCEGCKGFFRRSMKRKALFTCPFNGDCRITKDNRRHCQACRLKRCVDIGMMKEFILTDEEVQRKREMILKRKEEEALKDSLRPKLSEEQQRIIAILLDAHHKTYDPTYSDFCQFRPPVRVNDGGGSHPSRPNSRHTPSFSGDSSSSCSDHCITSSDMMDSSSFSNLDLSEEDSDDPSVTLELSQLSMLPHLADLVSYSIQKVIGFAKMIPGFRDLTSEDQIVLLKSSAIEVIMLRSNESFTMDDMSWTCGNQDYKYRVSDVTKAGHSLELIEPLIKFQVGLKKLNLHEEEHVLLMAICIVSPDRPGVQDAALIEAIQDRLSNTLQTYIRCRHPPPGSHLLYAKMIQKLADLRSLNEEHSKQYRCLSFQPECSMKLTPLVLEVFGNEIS

CN=C(N)NC(=O)Nc1c(C)cccc1C
not listed: [18] | [19]
inactive: all other assays above

O=NN(CCCl)C(=O)NCCCl
not listed: [3] | [7] | [8] | [9] | [18] | [19]
inactive: all other assays above

CC(=O)OCC1=C(C(=O)O)N2C(=O)[C@@H](NC(=O)CSc3ccncc3)[C@H]2SC1
not listed: [1] | [4] | [7] | [8] | [17] | [19]
inactive: all other assays above

c1ccc(CCCc2ccncc2)cc1
active: [19] 49 µM
not listed: [4] | [7] | [8] | [18]
inactive: all other assays above

COc1ccc(-c2cc(C(F)F)nn2-c2ccc(S(N)(=O)=O)cc2)cc1F
not listed: [1] | [4] | [5] | [9] | [18]
inactive: all other assays above

CC(=O)Oc1cccc(O)c1
not listed: [1] | [2] | [4] | [7] | [8]
inactive: all other assays above

CCCCCCCC/C=C\CCCCCCCC(=O)OCCO
not listed: [2] | [6] | [7] | [8] | [17] | [18] | [19]
inactive: all other assays above

Cc1cccc(C)c1NC(=O)c1cc(S(N)(=O)=O)c(Cl)cc1O
inactive: all assays above

OCC(CO)n1cnc(-c2ccc(F)cc2)c1-c1ccnc(Oc2ccccc2)n1
not listed: [1] | [8] | [18] | [19]
inactive: all other assays above
